Several values for one entry are separate records, joined by “and”; a condition that tells them apart may be missing. Equal values may be shown once. Some compounds were tested as several samples or in several runs, with calls that do not always agree. Activity calls are given as the source filed them. The calls were made as follows, unless noted: active = hit-call score of the fitted dose curve at least 0.9, where 1 is the maximum; inactive = score below 0.9.
Legend:
[1] = read-out: Monocyte Chemoattractant Protein-1 (MCP1), CCL2 (gene 6347); test: BSK_LPS_MCP1: BioMAP Diversity Plus: LPS Assay for Monocyte Chemoattractant Protein-1 (MCP1) Biomarker Activity (AID 2283081); details: primary human HUVEC with PBMC; actives raise or lower the signal
In short: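 Human umbilical vein endothelial cells co-cultured with PBMC, LPS-stimulated; secreted MCP-1 measured by ELISA 24 h after compound addition. Bidirectional curve fitting against DMSO baseline; SRB total-protein staining in parallel cultures for cytotoxicity.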

[2] = BSK_LPS_PGE2: BioMAP Diversity Plus: LPS Assay for Prostaglandin E2 (PGE2) Biomarker Activity (AID 2283082); details: primary human HUVEC with PBMC; actives raise or lower the signal
In short: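 HUVEC plus PBMC co-culture stimulated with LPS; secreted PGE2 quantified by ELISA 24 h after chemical dosing. Activity fitted bidirectionally against DMSO as negative control and baseline; parallel SRB total-protein staining served as cytotoxicity check.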

[3] = read-out: Macrophage colony-stimulating factor (MCSF), CSF1 (gene 1435); test: BSK_LPS_MCSF: BioMAP Diversity Plus: LPS Assay for Macrophage colony-stimulating factor (MCSF) Biomarker Activity (AID 2283083); details: primary human HUVEC with PBMC; actives raise or lower the signal
In short: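 HUVEC–PBMC co-culture, M-CSF measured by ELISA 24 h after chemical dosing. Fitted in both directions relative to DMSO as negative control; overt cytotoxicity assessed by SRB total-protein staining in parallel cultures.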

[4] = read-out: Tissue Factor, F3 (gene 2152); test: BSK_LPS_TissueFactor: BioMAP Diversity Plus: LPS Assay for Tissue Factor Biomarker Activity (AID 2283084); details: primary human HUVEC with PBMC; actives raise or lower the signal
In short: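 Human umbilical vein endothelial cells co-cultured with PBMC were dosed with compound. Cell-surface CD142 was measured by ELISA 24 h later. Activity was fitted bidirectionally against DMSO, with SRB total-protein staining in parallel cultures for cytotoxicity.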

[5] = read-out: Tumor necrosis factor (Homo sapiens) (UniProt P01375); test: BSK_LPS_TNFa: BioMAP Diversity Plus: LPS Assay for Tumour Necrosis Factor alpha (TNFa) Biomarker Activity (AID 2283085); details: primary human HUVEC with PBMC; actives raise or lower the signal
In short: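 Human umbilical vein endothelial cells co-cultured with PBMC were exposed to test chemical and TNFa measured by ELISA 24 h after dosing. Bidirectional curve fitting was done relative to DMSO as negative control and baseline.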

[6] = read-out: Vascular cell adhesion molecule 1 (VCAM1), VCAM1 (gene 7412); test: BSK_LPS_VCAM1: BioMAP Diversity Plus: LPS Assay for Vascular cell adhesion molecule 1 (VCAM1) Biomarker Activity (AID 2283086); details: primary human HUVEC with PBMC; actives raise or lower the signal
In short: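 Human umbilical vein endothelial cells co-cultured with peripheral blood mononuclear cells under LPS stimulation were exposed to test chemical for 24 h. VCAM-1 levels were then measured by ELISA, with bidirectional curve fitting relative to DMSO as negative control and baseline.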

[7] = read-out: CD40, CD40 (gene 958); test: BSK_SAg_CD40: BioMAP Diversity Plus: SAg Assay for CD40 Biomarker Activity (AID 2283088); details: primary human HUVEC with PBMC; actives raise or lower the signal
In short: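 HUVEC plus PBMC co-culture, superantigen-activated, with CD40 read by ELISA 24 h after dosing. Curves fitted in both directions against DMSO. Overt cytotoxicity checked by parallel SRB total-protein staining.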

[8] = read-out: CD69, CD69 (gene 969); test: BSK_SAg_CD69: BioMAP Diversity Plus: SAg Assay for CD69 Biomarker Activity (AID 2283089); details: primary human HUVEC with PBMC; actives raise or lower the signal;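 as to AC50: cell surface CD69 protein quantified by ELISA with fluorescence detection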
In short: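 ELISA, fluorescence read-out: CD69 on human umbilical vein endothelial cell + PBMC co-culture, 24 h post-dosing. Gain or loss of signal fitted bidirectionally against DMSO baseline.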

[9] = read-out: Monocyte Chemoattractant Protein-1 (MCP1), CCL2 (gene 6347); test: BSK_SAg_MCP1: BioMAP Diversity Plus: SAg Assay for Monocyte Chemoattractant Protein-1 (MCP1) Biomarker Activity (AID 2283090); details: primary human HUVEC with PBMC; actives raise or lower the signal
In short: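 MCP-1 levels in the endothelial–PBMC SAg co-culture were quantified by ELISA at 24 h post-dosing; both increases and decreases versus DMSO scored. Cytotoxicity monitored by SRB total protein in parallel cultures.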

[10] = read-out: E-selectin (Homo sapiens) (UniProt P16581); test: BSK_SAg_Eselectin: BioMAP Diversity Plus: SAg Assay for Eselectin Biomarker Activity (AID 2283091); details: primary human HUVEC with PBMC; actives raise or lower the signal
In short: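 Human umbilical vein endothelial cells co-cultured with peripheral blood mononuclear cells, SAg system. E-selectin is measured by ELISA 24 h after dosing and fitted bidirectionally against DMSO. Cytotoxicity is checked by SRB staining of parallel cultures.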

[11] = read-out: Monokine induced gamma interferon (MIG), CXCL9 (gene 4283); test: BSK_SAg_MIG: BioMAP Diversity Plus: SAg Assay for Monokine induced gamma interferon (MIG) Biomarker Activity (AID 2283092); details: primary human HUVEC with PBMC; actives raise or lower the signal
In short: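 ELISA readout of MIG/CXCL9; primary human umbilical vein endothelial cells co-cultured with peripheral blood mononuclear cells; 24 h post-dose; gain/loss fit vs DMSO baseline.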

[12] = BSK_SAg_PBMCCytotoxicity: PBMC Cytotoxicity Assessment in the BioMAP Diversity Plus: SAg Assay (AID 2283093); details: primary human HUVEC with PBMC;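 also: PBMC viability measured as Alamar Blue reduction fluorescence at 546/580 nm; fitted both ways against DMSO so a hit may be loss or gain of signal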;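 as to AC50: PBMC superantigen activated with SEB plus TSST-1 one hour after compound addition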
In short: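 Compound added to 75,000 PBMC/well for 1 h; SEB and TSST-1 then added at 20 ng/mL final each; 90 h incubation; Alamar Blue 6 h; read 546/580 nm ex/em. Activity fitted bidirectionally relative to DMSO baseline.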

[13] = BSK_SAg_SRB: Viability Assessment in the BioMAP Diversity Plus: SAg Assay (AID 2283096); details: primary human HUVEC with PBMC;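 also: cells read one day after compound addition; hits may be either gain or loss of signal compared with DMSO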
In short: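 Total protein by sulforhodamine B staining, 24 h after dosing, in HUVEC–PBMC co-culture; DMSO-referenced bidirectional fitting.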

[14] = read-out: CD38, CD38 (gene 952); test: BSK_SAg_CD38: BioMAP Diversity Plus: SAg Assay for CD38 Biomarker Activity (AID 2283087); details: primary human HUVEC with PBMC; actives raise or lower the signal
In short: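 Fluorescence ELISA of cell-surface CD38 served as the read-out, with either increase or decrease fitted against DMSO controls. Cells were a human umbilical vein endothelium plus PBMC co-culture under SEB/TSST-1 stimulation, measured 24 h after dosing.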

[15] = BSK_SAg_Proliferation: Cell Proliferation Assessment in the BioMAP Diversity Plus: SAg Assay (AID 2283095); details: primary human HUVEC with PBMC;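 also: relative cell number as total protein by SRB absorbance in sub-confluent culture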
In short: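 Human umbilical vein endothelial cells co-cultured with peripheral blood mononuclear cells; total protein measured by sulforhodamine B staining (0.1% SRB after 10% TCA fixation), absorbance at 560 nm, at 96 h. Bidirectional fit against DMSO baseline.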

[16] = target: human CYP2D6, CYP2D6 (gene 1565) (UniProt P10635); test: NVS_ADME_hCYP2D6: NovaScreen (NVS) CYP450-related Enzyme Activity (ADME) Assay for human CYP2D6 (AID 2283107; active = hit-call score of the fitted dose curve at least 0.9, where 1 is the maximum)
In short: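 Cell-free assay using recombinant human CYP2D6 expressed in insect cells, with a fluorogenic substrate read after 1 h. Primary screen in duplicate at 10 uM; actives followed up in concentration series. Loss of signal fitted relative to acetonitrile.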

Sequence of E-selectin (Homo sapiens) (P16581 whole entry, looked up): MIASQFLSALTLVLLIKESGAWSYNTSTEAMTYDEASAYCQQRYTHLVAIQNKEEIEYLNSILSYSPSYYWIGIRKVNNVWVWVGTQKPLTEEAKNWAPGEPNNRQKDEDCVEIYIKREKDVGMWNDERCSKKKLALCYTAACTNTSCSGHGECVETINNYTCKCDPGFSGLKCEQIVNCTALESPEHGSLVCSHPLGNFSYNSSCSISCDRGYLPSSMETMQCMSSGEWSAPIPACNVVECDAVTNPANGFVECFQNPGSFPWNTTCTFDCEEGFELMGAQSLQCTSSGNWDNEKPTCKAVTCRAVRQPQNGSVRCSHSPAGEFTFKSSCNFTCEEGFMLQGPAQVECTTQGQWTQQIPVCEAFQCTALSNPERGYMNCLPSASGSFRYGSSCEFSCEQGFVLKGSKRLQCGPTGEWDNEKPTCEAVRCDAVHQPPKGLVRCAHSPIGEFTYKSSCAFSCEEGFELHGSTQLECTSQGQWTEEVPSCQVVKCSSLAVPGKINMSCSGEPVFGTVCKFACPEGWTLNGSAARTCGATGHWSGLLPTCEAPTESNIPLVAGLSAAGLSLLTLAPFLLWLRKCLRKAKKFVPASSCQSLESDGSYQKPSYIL
Sequence of Tumor necrosis factor (Homo sapiens) (P01375 whole entry, looked up): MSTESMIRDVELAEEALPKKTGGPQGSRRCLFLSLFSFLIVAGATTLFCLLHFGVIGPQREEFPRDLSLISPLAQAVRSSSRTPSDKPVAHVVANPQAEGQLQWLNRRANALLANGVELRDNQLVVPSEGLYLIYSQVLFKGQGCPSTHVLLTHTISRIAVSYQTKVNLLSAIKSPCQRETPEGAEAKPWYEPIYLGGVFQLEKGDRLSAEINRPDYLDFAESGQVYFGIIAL
Sequence of human CYP2D6, CYP2D6 (gene 1565) (P10635 whole entry, looked up): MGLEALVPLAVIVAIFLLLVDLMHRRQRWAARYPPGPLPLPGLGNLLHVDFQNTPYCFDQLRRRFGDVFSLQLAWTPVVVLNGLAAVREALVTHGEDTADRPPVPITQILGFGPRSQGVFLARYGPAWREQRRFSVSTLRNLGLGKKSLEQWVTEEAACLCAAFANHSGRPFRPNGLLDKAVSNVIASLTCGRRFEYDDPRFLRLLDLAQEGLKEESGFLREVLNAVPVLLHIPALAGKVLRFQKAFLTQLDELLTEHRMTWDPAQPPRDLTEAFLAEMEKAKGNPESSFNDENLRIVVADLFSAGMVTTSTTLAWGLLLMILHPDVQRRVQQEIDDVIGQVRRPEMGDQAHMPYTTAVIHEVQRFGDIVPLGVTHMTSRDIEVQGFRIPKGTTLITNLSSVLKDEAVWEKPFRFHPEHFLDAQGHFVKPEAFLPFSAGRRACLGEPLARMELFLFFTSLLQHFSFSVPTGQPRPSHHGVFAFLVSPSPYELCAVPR

SMILES	outcome [1]	outcome [2]	outcome [3]	outcome [4]	AC50 [5]	outcome [5]	outcome [6]	outcome [7]	AC50 [8]	outcome [8]	outcome [9]	outcome [10]	outcome [11]	AC50 [12]	outcome [13]	outcome [14]	outcome [12]	outcome [15]	outcome [16]
OCC(F)(F)C(F)(F)C(F)(F)C(F)(F)C(F)(F)C(F)(F)C(F)(F)C(F)(F)CO	inactive	inactive	inactive	inactive	0.399 µM (active)	inactive	inactive	inactive	5.61 µM (active)	inactive	inactive	inactive	inactive	43.8 µM (active) and 50.7 µM (active)	inactive	–	–	–	–
OCC(F)(F)C(F)(F)C(F)(F)C(F)(F)C(F)(F)C(F)(F)CO	inactive	inactive	inactive	inactive	1.9 µM (active)	inactive	inactive	inactive	–	inactive	inactive	inactive	inactive	–	inactive	inactive	inactive	–	–
C[C@]12CC[C@H]3C(=CCc4cc(O)ccc43)[C@@H]1CCC2=O	inactive	inactive	inactive	inactive	–	inactive	inactive	inactive	–	inactive	inactive	inactive	inactive	–	inactive	inactive	inactive	inactive	inactive
O=C(O)CCC(F)(F)C(F)(F)C(F)(F)F	inactive	inactive	inactive	inactive	–	inactive	inactive	inactive	–	inactive	inactive	inactive	inactive	–	inactive	inactive	inactive	–	–
O=C(O)CCC(F)(F)C(F)(F)C(F)(F)C(F)(F)C(F)(F)C(F)(F)C(F)(F)F	inactive	inactive	inactive	inactive	–	inactive	inactive	inactive	–	inactive	inactive	inactive	inactive	–	inactive	inactive	inactive	–	–

— PubChem BioAssay (EPA / NIEHS)
